From PubChem BioAssay AID1159580 (chemical genetic matrix, 2015)
In all, about 5,500 compounds went through this assay and about 2,000 (36%) were called active. Another 18% or so got no clear call; they are omitted. Cut-off read from the data, not from the text of the source: active = normalized growth mostly below about 0.91 (no sharp cut-off); inconclusive = no clear call, values can overlap the other calls; inactive = mostly above about 0.92. The list shows a part of the results.

Test: chemical genetic growth profiling, strain panel (AID 1159580);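 note: tested at 20 µM; growth read once vehicle control cultures reached saturation at 30 °C; 1 = growth at the plate median or of vehicle wells; lower values mean less growth of the strain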
Settings: S. cerevisiae deletion strains, growth OD

Measured: normalized growth

COc1ccc(/C=C/C(=O)c2cc(O)ccc2O)cc1
active: locus YAL021C, strain ccr4, active compounds read low 0.81 | locus YAL026C, strain drs2, active compounds read low 0.224 | locus YAL030W, strain snc1, active compounds read low 0.31 | locus YBL061C, strain skt5, active compounds read low 0.38 | locus YBR009C, strain hhf1, active compounds read low 0.15 | locus YBR023C, strain chs3, active compounds read low 0.314 | locus YBR171W, strain sec66, active compounds read low 0.521 | locus YBR231C, strain swc5, active compounds read low 0.324 | locus YBR279W, strain paf1, active compounds read low 0.242 | locus YCL011C, strain gbp2, active compounds read low 0.15 | locus YCL016C, strain dcc1, active compounds read low 0.227 | locus YCL061C, strain MRC1, active compounds read low 0.167 | locus YCL069W, strain vba3, active compounds read low 0.13 | locus YCR088W, strain abp1, active compounds read low 0.263 | locus YDL005C, strain med2, active compounds read low 0.424 | locus YDL040C, strain nat1, active compounds read low 0.646 | locus YDR001C, strain nth1, active compounds read low 0.344 | locus YDR069C, strain doa4, active compounds read low 0.844 | locus YDR137W, strain rgp1, active compounds read low 0.285 | locus YDR159W, strain sac3, active compounds read low 0.268 | locus YDR195W, strain ref2 0.482 | locus YDR297W, strain sur2, active compounds read low 0.362 | locus YDR334W, strain swr1, active compounds read low 0.172 | locus YDR335W, strain msn5, active compounds read low 0.238 | locus YDR392W, strain spt3, active compounds read low 0.0876 | locus YEL003W, strain gim4, active compounds read low 0.133 | locus YEL037C, strain rad23, active compounds read low 0.617 | locus YEL061C, strain CIN8 (second series), active compounds read low 0.0921 | locus YER015W, strain faa2, active compounds read low 0.429 | locus YER016W, strain bim1, active compounds read low 0.426 | locus YER111C, strain swi4, active compounds read low 0.0945 | locus YER155C, strain BEM2 (second series), active compounds read low 0.106 | locus YFR010W, strain ubp6, active compounds read low 0.685 | locus YGL167C, strain pmr1, active compounds read low 0.894 | locus YGL173C, strain kem1, active compounds read low 0.516 | locus YGL227W, strain vid30, active compounds read low 0.103 | locus YGL240W, strain doc1, active compounds read low 0.48 | locus YGL253W, strain hxk2, active compounds read low 0.172 | locus YHR013C, strain ard1, active compounds read low 0.421 | locus YHR027C, strain rpn1, active compounds read low 0.661 | locus YHR030C, strain SLT2, active compounds read low 0.432 | locus YHR079C, strain IRE1, active compounds read low 0.456 | locus YHR142W, strain chs7, active compounds read low 0.101 | locus YJL092W, strain hpr5, active compounds read low 0.272 | locus YJL095W, strain BCK1 (second series), active compounds read low 0.0826 | locus YJL095W, strain BCK1, active compounds read low 0.427 | locus YJL115W, strain asf1, active compounds read low 0.416 | locus YJL129C, strain trk1, active compounds read low 0.373 | locus YJL154C, strain vps35, active compounds read low 0.613 | locus YJL164C, strain tpk1, active compounds read low 0.152 | locus YJL166W, strain qcr8, active compounds read low 0.141 | locus YJL187C, strain SWE1, active compounds read low 0.269 | locus YJR066W, strain TOR1, active compounds read low 0.465 | locus YKL160W, strain elf1, active compounds read low 0.136 | locus YKR026C, strain gcn3, active compounds read low 0.449 | locus YKR091W, strain srl3, active compounds read low 0.593 | locus YLL001W, strain dnm1, active compounds read low 0.338 | locus YLL026W, active compounds read low 0.226 | locus YLL041C, strain sdh2, active compounds read low 0.379 | locus YLR027C, strain aat2, active compounds read low 0.267 | locus YLR113W, strain HOG1, active compounds read low 0.396 | locus YLR221C, strain rsa3, active compounds read low 0.113 | locus YLR258W, strain gsy2, active compounds read low 0.333 | locus YLR262C, strain YPT6 (second series), active compounds read low 0.289 | locus YLR320W, strain mms22, active compounds read low 0.123 | locus YLR342W, strain FKS1, active compounds read low 0.248 | locus YLR357W, strain rsc2, active compounds read low 0.717 | locus YLR370C, strain arc18, active compounds read low 0.72 | locus YLR384C, strain iki3, active compounds read low 0.605 | locus YML120C, strain ndi1, active compounds read low 0.221 | locus YMR058W, strain fet3, active compounds read low 0.152 | locus YMR125W, strain sto1, active compounds read low 0.156 | locus YMR129W, active compounds read low 0.546 | locus YMR205C, strain PFK2, active compounds read low 0.178 | locus YMR231W, strain pep5, active compounds read low 0.522 | locus YNL071W, strain lat1, active compounds read low 0.0772 | locus YNL183C, strain NPR1, active compounds read low 0.475 | locus YNL209W, strain ssb2, active compounds read low 0.606 | locus YNL248C, strain rpa49, active compounds read low 0.319 | locus YNL322C, strain KRE1 (second series), active compounds read low 0.462 | locus YNR049C, strain mso1, active compounds read low 0.594 | locus YOR001W, strain rrp6, active compounds read low 0.349 | locus YOR070C, strain gyp1, active compounds read low 0.309 | locus YOR080W, strain dia2, active compounds read low 0.71 | locus YOR083W, strain WHI5, active compounds read low 0.38 | locus YOR106W, strain vam3, active compounds read low 0.391 | locus YOR231W, strain MKK1, active compounds read low 0.464 | locus YOR265W, strain rbl2, active compounds read low 0.425 | locus YOR270C, strain vph1, active compounds read low 0.191 | locus YOR290C, strain snf2, active compounds read low 0.145 | locus YPL051W, strain arl3, active compounds read low 0.29 | locus YPL078C, strain atp4, active compounds read low 0.166 | locus YPL106C, strain sse1, active compounds read low 0.483 | locus YPL240C, strain hsp82, active compounds read low 0.275 | locus YPL256C, strain CLN2, active compounds read low 0.551
